From PubChem
TSHR antag: Antagonists of the Thyroid Stimulating Hormone Receptor: HTS campaign | 330,000 compounds, 0.2% hits | Thyrotropin receptor (Homo sapiens), P16473 | activity change, negative = inhibition, % at 11.5 µM | TSHR-expressing cells, TSH-stimulated cAMP HTRF, 2 h; stronger effect = lower value;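 active = activity change below a set negative limit, meaning inhibition stronger than a set level, cut at about -70% in these data; inconclusive = activity change between two set negative limits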; also: % is scaled to controls: 0 for no effect and ±100 for the full control effect
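Competitive HTRF cAMP read-out (cryptate anti-cAMP antibody, cAMP-d2; 30 min, room temperature) in freshly harvested TSHR cells. Compounds added before TSH at EC80 (4nM final), followed by 2 hours' incubation at 37 deg C.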
a7 integrin act: qHTS for Activators of Integrin-Mediated Alleviation for Muscular Dystrophy; alpha7betagal myoblasts, beta-gal FDG fluorescence, 48 h; Potency, µM (highest dose often 38.3 µM), without a hit: at the highest dose activation, hits mostly activators; 350,000 compounds, 0.064% hits;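 also: potency is read from the fitted curve at half-maximal effect; 100% = response of the positive control SU9516; nearly all actives have a fitted effect of over 60% in size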
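alpha7betagal+/- myoblasts (passage 13, 250/well) treated 48 h at 37C with compounds at 1:260 dilution of DMSO stock. Lysed, then beta-galactosidase activity read as FDG fluorescence (ex 480/em 540) after 30 min, with pre-read for autofluorescence.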
MBNL1 CUG block: qHTS Assay for Inhibitors of MBNL1-poly(CUG) RNA binding; Muscleblind-like protein 1 (Homo sapiens), Q9NR56; Potency, µM (highest dose often 57.5 µM), for inactives: at the highest dose activity change, negative = inhibition, actives largely listed as inhibitors; AID 2675, 2010; 280,000 compounds, 0.036% hits; TR-FRET MBNL1-His/biotin-(CUG)12 binding, 665/545 ratio; active = well fitted inhibition curve with a large enough effect in the signal ratio, with a control signal flat, not every such curve was filed as active; inconclusive = small, poorly fitted or top-dose-only effect, or effect the other way, or a change in a side signal; inactive = no such curve, though single readings can be large or run the other way; the % refers to the signal ratio; also: potency is read from the fitted curve at half-maximal effect; % is scaled to controls: 0 for no effect and ±100 for the full control effect
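MBNL1-His + Biotin-(CUG)12, cpd titration 92 nM–58 uM; Tb anti-His Ab 0.055 ng/ul, SA-XL665 5 nM (final); 60 min RT; ratiometric 665/545 nm, Ex 340 nm; normalized to buffer and full-complex controls.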
CBFb-RUNX1 inh: qHTS Assay for Compounds Blocking the Interaction Between CBF-beta and RUNX1 for the Treatment of Acute Myeloid Leukemia. Runt-related transcription factor 1 (Homo sapiens) + Core-binding factor subunit beta …. AlphaScreen CBFb-His/RUNX1-biotin binding, biochemical. Potency, µM (top dose mostly 59.8 µM), for the others: at the top dose activity, negative = inhibition, most hits filed as inhibitors. 230,000 tested, under 10 active; also: % of control where 0% means no effect
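Inhibition was taken as any reduction in AlphaScreen signal from the CBF-beta–RUNX1 pair (His and biotin tags, 30 nM each), measured after compound (15 min) and bead (90 min) incubations at room temperature.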
TCR act: Activators of T cell receptors: qHTS campaign | 330,000 tested, under 10 active | Potency, µM (highest dose often 9.22 µM), without a hit: at the top dose activation of IL-2 secretion, usual class: activators | primary human leukocytes, anti-CD3, IL-2 HTRF, 48 h; also: % of control where 0% means no effect
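Readout: HTRF IL-2, Eu-cryptate/d2 antibody pair, 320nm excitation, 665nm emission. Stimulus: a-CD3 beads, no co-stimulation. Cells: primary human leukocytes. Exposure: 48 hr with compound.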
PTAP TSG101 blk: qHTS Assay for Iinhibitors of HIV-1 Budding by Blocking the Interaction of PTAP/TSG101; Fluorescence polarization, FITC-PTAP peptide / Tsg101 binding; 340,000 tested, under 10 active; Potency, µM (top dose mostly 115 µM), without a hit: at the top dose activity change, negative = inhibition, hits mostly inhibitors; Tumor susceptibility gene 101 protein (Homo sapiens), Q99816; active = well fitted inhibition curve with a large enough effect in the main read-out, with a control signal flat, not every such curve was filed as active; inconclusive = small, poorly fitted or top-dose-only effect, or effect the other way, or a change in a side signal; inactive = no such curve, though single readings can be large or run the other way; also: potency is read from the fitted curve at half-maximal effect; % of control where 0% means no effect
Target sequence (Q99816 whole entry, looked up): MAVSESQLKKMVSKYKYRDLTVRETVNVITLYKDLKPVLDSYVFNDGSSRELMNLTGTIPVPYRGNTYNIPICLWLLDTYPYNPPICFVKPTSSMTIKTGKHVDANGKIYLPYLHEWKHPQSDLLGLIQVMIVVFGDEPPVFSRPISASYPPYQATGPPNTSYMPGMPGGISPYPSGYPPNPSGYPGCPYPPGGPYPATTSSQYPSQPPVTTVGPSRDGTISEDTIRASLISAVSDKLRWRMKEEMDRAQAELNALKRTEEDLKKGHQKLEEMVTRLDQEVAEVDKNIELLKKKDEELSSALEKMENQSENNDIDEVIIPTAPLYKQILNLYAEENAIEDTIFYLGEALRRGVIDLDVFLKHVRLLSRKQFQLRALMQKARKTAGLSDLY
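Fluorescence anisotropy tracks displacement of a FITC-tagged PTAP peptide (50 nM) from the Tsg101 binding domain (10 uM), following a 20 min room-temperature incubation at pH 7.5.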
* hit, by the source's call; ? = inconclusive; · = not tested or not shown; [ ] = remark or other dose. An excerpt weighted towards active compounds, which were near 0.26% of everything screened. Unless noted, calls follow the shape of the dose curve; as a rule, active = well fitted curve in the direction sought with a large enough effect; inconclusive = small, poorly fitted or top-dose-only effect, or another doubt; inactive = no such curve, though single readings can be large; an effect the other way counts as inactive or inconclusive.

SMILES | TSHR antag | a7 integrin act | MBNL1 CUG block | CBFb-RUNX1 inh | TCR act | PTAP TSG101 blk
CCOC(=O)C1CCN(S(=O)(=O)c2cccc3nonc23)CC1 | 1 | 16% | ? | 3% | -1% | -5%
CC(N)=Nc1ccc([N+](=O)[O-])cc1 | 3 | -5% | ? | 3% | 0%[46.1 µM] | 1%
CCCOc1nc(SCCC)nc2c1cnn2-c1ccccc1 | 1 | 11µM* | -6% | 8% | -5% | -2%
COc1cc2c(C#N)c(N3CCOCC3)nc(N)c2c(N)n1 | 0 | 5% | -11% | -3% | 2% | -5%
O=c1cc(-c2ccc(O)c(O)c2)oc2ccccc12 | · | · | · | 5% | · | ·
CCOc1cc(N2CCOCC2)c(OCC)cc1NC(=O)c1cccc(S(=O)(=O)N2CC(C)OC(C)C2)c1 (stereo unspecified) | · | 0% | · | · | · | ·
Cc1ccc(S(=O)(=O)Nc2ccc(N=Nc3ccc(O)cc3)cc2)cc1 | -75* | 4% | · | -5% | -1%[46.1 µM] | -5%
CCCCCC/C(C)=C1/SC(=S)NC1=O | -85* | 26% | 17% | -6% | -1% | 1%
COc1cccc(/C=N/NC(=O)c2nnn(-c3nonc3N)c2CN(C)c2ccccc2)c1 | -4 | 5% | 2% | · | 4% | -4%
O=C1C=CC(=O)N1CCCCCCN1C(=O)C=CC1=O | -99* | 0% | ? | -3% | 1%[46.1 µM] | -3%
CC(C)(C)Cn1nc(-c2ccc(Cl)cc2)c2c(N)ncnc21 | · | · | · | 2%[21.7 µM] | · | ·
CCn1cc(C(=O)NCC(OC)OC)c(=O)c2cc(S(=O)(=O)N3CCOCC3)ccc21 | -38 | 10% | -8% | · | -3% | -3%
NC1=Nc2cccc3cccc1c23 | -9 | 7.9µM* | ? | -12% | 12% | 0%
N#C/C(=C\c1c[nH]c2ccccc12)C(=O)c1ccc(O)c(O)c1 | -21 | · | · | · | · | ·
CCCOC(=O)CSc1nc(N)c(C#N)c(-c2ccco2)c1C#N | · | 6% | · | · | 0% | -3%
CCOC(=O)/C(C(N)=NCCO)=C(/O)c1ccccc1 | 9 | 13µM* | -11% | 5% | -6% | -6%
O=C(Nc1ccc2nc3n(c(=O)c2c1)CCCCC3)C(=O)N1CCN(c2ccccc2F)CC1 | -122* | ? | -11% | · | 8% | -3%
COC(=O)c1ccc(CN2C(=O)NC(Cc3c[nH]c4ccccc34)C2=O)cc1 (stereo unspecified) | -98* | -144% | 1% | · | 10% | 0%
COc1cccc(C(=O)NCC(=O)N2CCC3(CC2)NCCc2[nH]cnc23)c1 | -2 | 11µM* | -2% | · | 0% | -2%
O=C(O)CN1C(=O)C=CC1=O | · | -11% | · | · | · | ·
O=C(Nc1cccnc1Cl)c1ccc(=O)oc1 | 11 | -16% | · | ? | -6% | -7%
COc1ccc2oc(CS(=O)c3ccccc3)c(C(=O)O)c2c1 (stereo unspecified) | -12 | 13µM* | -8% | · | · | -4%
CC(=O)c1c(O)cc(O)cc1CC(=O)O | -9 | 18% | 7% | -3% | -2% | -20%
CS(=O)(=O)N1CCCC(C(=O)c2cccc(Cl)c2)C1 (stereo unspecified) | 7 | 0% | 2% | 4% | 5% | -1%
CCC(C)[C@@H](NC(=O)OC(C)(C)C)c1nnc(S(=O)(=O)Cc2cccc(C)c2)o1 (stereo partly specified) | -72* | -68% | -8% | 0% | 1% | 2%
CC1(C)CC(=O)C=C(Nc2ccc(C(=O)O)c(O)c2)C1 | -12 | 10µM* | 1% | · | 8% | -5%
